Values joined by “and” are separate entries in the source; they are usually repeats but may differ in a detail not shown here. Identical values can stand only once. Counter-ions that a name gives are not always drawn.
tested on: LOC_OS04G35114-cb001; assay: thermal shift delta Tm vs DMSO control; higher = stronger stabilization (binding); conditions: 12.5 µM; protein concentration 2 µM
Outline: (§1)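 The melting temperature shift given here is a triplicate mean, measured against protein that received only DMSO. Melting temperatures came from Boltzmann fits of differential scanning fluorimetry data on E. coli-expressed, purified rice kinase domain constructs. Each 19.5 μl well contained 2 μM kinase, 100 mM potassium phosphate pH 7.5, 150 mM NaCl, 10% glycerol, 5 × SYPRO Orange and compound in DMSO. Plates were scanned from 25°C to 95°C at 0.05°C/s.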

Row | Compound | thermal shift delta Tm
1 | CC#CC(=O)N1CCC[C@H]1c1nc(-c2ccc(C(=O)Nc3ccccn3)cc2)c2c(N)nccn12 [Acalabrutinib (ACP-196)] | 0.89 °C
2 | Nc1ncccc1-c1nc2ccc(-c3ccccc3)nc2n1-c1ccc(C2(N)CCC2)cc1 [Miransertib (ARQ 092) HCl] | 0.38 °C
3 | Cc1cc(C(C)Nc2ccccc2)c2nc(N3CCOCC3)cc(=O)n2c1 (configuration not stated) | 0.33 °C
4 | COc1cc2nccc(Oc3ccc(NC(=O)C4(C(=O)Nc5ccc(F)cc5)CC4)cc3)c2cc1OC [Cabozantinib malate (XL184)] | 0.52 °C
5 | COC(=O)N[C@@H](C)CNc1nccc(-c2cn(C(C)C)nc2-c2cc(Cl)cc(NS(C)(=O)=O)c2F)n1 [Encorafenib (LGX818)] | 0.62 °C
6 | COc1ccc(C(=O)Nc2sc3c(c2C(N)=O)CCCC3)cc1OC | 3.8 °C
7 | CN1C(=O)[C@@H](NC(=O)c2n[nH]c(Cc3ccccc3)n2)COc2ccccc21 | -0.51 °C
8 | Nc1nccc(Oc2ccc(NC(=O)c3c[nH]cc(-c4ccc(F)cc4)c3=O)cc2F)c1Cl | 0.58 °C
9 | COc1cc2c(c(OC)c1OC)-c1c(cc3c(c1OC)OCO3)CC(C)C(C)C2 (configuration not stated) [Schisandrin B (Sch B)] | 0.63 °C
10 | COC(=O)c1ccc2c(c1)NC(=O)/C2=C(\Nc1ccc(N(C)C(=O)CN2CCN(C)CC2)cc1)c1ccccc1 [Nintedanib (BIBF 1120)] | 6.69 °C
11 | O=C(Nc1ccccc1C(=O)NC1CCCCNC1=O)c1cc2ccccc2s1 (configuration not stated) | 0.94 °C
12 | Cc1cc(C)c(/C=C2\C(=O)Nc3ccccc32)[nH]1 [Semaxanib (SU5416)] | 6.57 °C
13 | N#Cc1cccc(-c2c[nH]c3ncnc(N4CCOCC4)c23)c1 | 5.02 °C
14 | Cc1ccc2nc(NCCN)c3ncc(C)n3c2c1 | 0.91 °C
15 | C[C@@H]1CCN(C(=O)CC#N)C[C@@H]1N(C)c1ncnc2[nH]ccc12 | 0.38 °C and 0.48 °C
16 | Cc1nc(NC(=O)N2CCC[C@H]2C(N)=O)sc1-c1ccnc(C(C)(C)C(F)(F)F)c1 [Alpelisib (BYL719)] | 1.56 °C
17 | CNc1nc(Nc2cn(C(C)(C)C#N)nc2C)ncc1C(F)(F)F | 1.36 °C
18 | O=C(Nc1c[nH]nc1-c1nc2ccc(CN3CCOCC3)cc2[nH]1)NC1CC1 | 5.39 °C
19 | N#Cc1ccc(-c2c(-c3ncn[nH]3)sc(N3CCOCC3)c2C#N)c(F)c1 | 0.45 °C
20 | Oc1cccc(-c2nc(N3CCOCC3)c3oc4ncccc4c3n2)c1 | 0.22 °C
21 | CN(C)C/C=C/C(=O)Nc1ccc(C(=O)Nc2cccc(Nc3ncc(Cl)c(-c4c[nH]c5ccccc45)n3)c2)cc1 | 1.96 °C
22 | CCNC(=O)Nc1ccc(-c2nc(N3CCOC[C@@H]3C)c3c(n2)C(C)(C)S(=O)(=O)C3)cc1 | 0.29 °C
23 | CNC(=O)c1cc(Oc2ccc3nc(N[C@@H]4CCCC[C@H]4O)sc3c2)ccn1 | 0.24 °C
24 | CN(C)CCOc1ccc(-c2nc(-c3ccncc3)c(-c3ccc4c(c3)CC/C4=N\O)[nH]2)cc1 | 0.33 °C
25 | Cc1ccc(NC(=O)c2cccc(N(C)C)c2)cc1NC(=O)c1ccc(O)cc1 | 0.46 °C

tested on: T1, LOC_OS04G38480-cb003; assay: as above; conditions: 12.5 µM; protein concentration 2 µM
T1 sequence (whole entry): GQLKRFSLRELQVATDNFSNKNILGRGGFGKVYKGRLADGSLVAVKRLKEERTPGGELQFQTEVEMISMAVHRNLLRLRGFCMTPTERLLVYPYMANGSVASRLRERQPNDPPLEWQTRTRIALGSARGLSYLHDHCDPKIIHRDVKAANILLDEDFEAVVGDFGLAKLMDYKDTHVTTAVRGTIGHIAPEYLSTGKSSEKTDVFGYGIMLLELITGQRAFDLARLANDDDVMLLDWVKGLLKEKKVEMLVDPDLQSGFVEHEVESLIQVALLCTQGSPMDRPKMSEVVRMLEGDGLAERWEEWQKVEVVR
Outline: as §1

Row | Compound | thermal shift delta Tm
26 | COc1cc(Nc2ncc(F)c(Nc3ccc4c(n3)NC(=O)C(C)(C)O4)n2)cc(OC)c1OC | 4.12 °C
27 | Cc1ccc(-n2nc(C(C)(C)C)cc2NC(=O)Nc2ccc(OCCN3CCOCC3)c3ccccc23)cc1 [Doramapimod (BIRB 796)] | 0.95 °C
28 | CC#CC(=O)N1CC[C@@H](n2c(=O)n(-c3ccc(Oc4ccccc4)cc3)c3c(N)ncnc32)C1 [ONO-4059 (GS-4059) hydrochloride] | 0.62 °C
29 | O=C(NC[C@H](O)CO)c1ccncc1Nc1ccc(I)cc1F | 0 °C
30 | CO[C@H]1C[C@@H]2CC[C@@H](C)[C@@](O)(O2)C(=O)C(=O)N2CCCC[C@H]2C(=O)O[C@H]([C@H](C)C[C@@H]2CC[C@@H](O)[C@H](OC)C2)CC(=O)[C@H](C)/C=C(\C)[C@@H](O)[C@@H](OC)C(=O)[C@H](C)C[C@H](C)/C=C/C=C/C=C/1C [Rapamycin (Sirolimus)] | 1.63 °C
31 | COc1c(C)c(C(=O)c2ccc(N)c(C(=O)O)c2)n2ccccc12 | 0.31 °C
32 | CC(C)CC(=O)Nc1n[nH]c2c1CN(C(=O)C1CCN(C)CC1)C2(C)C | 0.59 °C
33 | COc1cc2ncnc(Nc3ccc(O)c(Br)c3)c2cc1OC | 2.11 °C
34 | CCN(CC)CCCC(C)Nc1nc(C)cc(Nc2ccc3nc(C)cc(N)c3c2)n1 (configuration not stated) | 0.87 °C
35 | Cc1cc(NC(=O)c2cccc(NC(=O)/C=C/CN(C)C)c2)ccc1Nc1nccc(-c2cccnc2)n1 | 1.17 °C
36 | COc1cc2ncnc(Nc3cccc(Cl)c3F)c2cc1OC(=O)N1CCN(C)C[C@H]1C | 1.2 °C
37 | Cc1ccc(C(=O)Nc2ccc(Oc3cc4cnn(C)c4cc3-c3cn[nH]c3)c(F)c2)c(=O)n1-c1ccc(F)cc1 | 3.19 °C
38 | CC#CC(=O)N1CCC[C@H]1c1nc(-c2ccc(C(=O)Nc3ccccn3)cc2)c2c(N)nccn12 [Acalabrutinib (ACP-196)] | 1.22 °C
39 | Nc1ncccc1-c1nc2ccc(-c3ccccc3)nc2n1-c1ccc(C2(N)CCC2)cc1 [Miransertib (ARQ 092) HCl] | 0.6 °C
40 | Cc1cc(C(C)Nc2ccccc2)c2nc(N3CCOCC3)cc(=O)n2c1 (configuration not stated) | 0.36 °C
41 | COc1cc2nccc(Oc3ccc(NC(=O)C4(C(=O)Nc5ccc(F)cc5)CC4)cc3)c2cc1OC [Cabozantinib malate (XL184)] | 1.59 °C
42 | COC(=O)N[C@@H](C)CNc1nccc(-c2cn(C(C)C)nc2-c2cc(Cl)cc(NS(C)(=O)=O)c2F)n1 [Encorafenib (LGX818)] | 0.49 °C
43 | COc1ccc(C(=O)Nc2sc3c(c2C(N)=O)CCCC3)cc1OC | 3.31 °C
44 | CN1C(=O)[C@@H](NC(=O)c2n[nH]c(Cc3ccccc3)n2)COc2ccccc21 | 2 °C

Row | Compound | thermal shift delta Tm
45 | Nc1nccc(Oc2ccc(NC(=O)c3c[nH]cc(-c4ccc(F)cc4)c3=O)cc2F)c1Cl | 2.79 °C
46 | COc1cc2c(c(OC)c1OC)-c1c(cc3c(c1OC)OCO3)CC(C)C(C)C2 (configuration not stated) [Schisandrin B (Sch B)] | 0.75 °C
47 | COC(=O)c1ccc2c(c1)NC(=O)/C2=C(\Nc1ccc(N(C)C(=O)CN2CCN(C)CC2)cc1)c1ccccc1 [Nintedanib (BIBF 1120)] | 0.23 °C
48 | O=C(Nc1ccccc1C(=O)NC1CCCCNC1=O)c1cc2ccccc2s1 (configuration not stated) | 1.47 °C
49 | Cc1cc(C)c(/C=C2\C(=O)Nc3ccccc32)[nH]1 [Semaxanib (SU5416)] | 2.87 °C
50 | N#Cc1cccc(-c2c[nH]c3ncnc(N4CCOCC4)c23)c1 | 1.08 °C
51 | Cc1ccc2nc(NCCN)c3ncc(C)n3c2c1 | 0.69 °C
52 | C[C@@H]1CCN(C(=O)CC#N)C[C@@H]1N(C)c1ncnc2[nH]ccc12 | 0.3 °C and 0.6 °C
53 | Cc1nc(NC(=O)N2CCC[C@H]2C(N)=O)sc1-c1ccnc(C(C)(C)C(F)(F)F)c1 [Alpelisib (BYL719)] | 0.94 °C
54 | CNc1nc(Nc2cn(C(C)(C)C#N)nc2C)ncc1C(F)(F)F | 1.34 °C
55 | O=C(Nc1c[nH]nc1-c1nc2ccc(CN3CCOCC3)cc2[nH]1)NC1CC1 | 3.78 °C
56 | N#Cc1ccc(-c2c(-c3ncn[nH]3)sc(N3CCOCC3)c2C#N)c(F)c1 | 1.64 °C
57 | Oc1cccc(-c2nc(N3CCOCC3)c3oc4ncccc4c3n2)c1 | 1.17 °C
58 | CN(C)C/C=C/C(=O)Nc1ccc(C(=O)Nc2cccc(Nc3ncc(Cl)c(-c4c[nH]c5ccccc45)n3)c2)cc1 | 4.69 °C
59 | CCNC(=O)Nc1ccc(-c2nc(N3CCOC[C@@H]3C)c3c(n2)C(C)(C)S(=O)(=O)C3)cc1 | 1.39 °C
60 | CNC(=O)c1cc(Oc2ccc3nc(N[C@@H]4CCCC[C@H]4O)sc3c2)ccn1 | 1.59 °C
61 | CN(C)CCOc1ccc(-c2nc(-c3ccncc3)c(-c3ccc4c(c3)CC/C4=N\O)[nH]2)cc1 | 0.74 °C
62 | Cc1ccc(NC(=O)c2cccc(N(C)C)c2)cc1NC(=O)c1ccc(O)cc1 | 0.87 °C

Source: the supplement of paper PMC9694430
